From PubChem BioAssay (NCATS)
Inconclusive results are not listed. A call without a number means that no potency is given here. Active and inactive are the calls of the source. Calls follow the shape of the dose curve; as a rule, active = well fitted curve in the direction sought with a large enough effect; inconclusive = small, poorly fitted or top-dose-only effect, or another doubt; inactive = no such curve, though single readings can be large; an effect the other way counts as inactive or inconclusive.

What was measured:
[1] = qHTS of pediatric cancer cell lines to identify multiple opportunities for drug repurposing: Primary screen for NB1643 cells (AID 1347099); also: nearly all actives have a fitted effect of over 50% in size; also: potency is read from the fitted curve at half-maximal effect
Method in brief: (§1)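 CRCs from 8- or 11-point titrations (lowest final 0.59 nM NPC, 0.78 nM MIPE). Cell viability: CellTiter-Glo after 48 h incubation, 15 min room-temperature development, luminescence imaging.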

[2] = qHTS of pediatric cancer cell lines to identify multiple opportunities for drug repurposing: Primary screen for OHS-50 cells (AID 1347103); also: nearly all actives have a fitted effect of over 40% in size; also: potency is read from the fitted curve at half-maximal effect
Method in brief: (§2)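 Cells (500-1,000/well) rested 5 h, then received compounds for 48 h; metabolically active cells were measured by CellTiter-Glo luminescence. Final concentrations spanned up to 46 µM (MIPE, 11-point) or 0.59 nM-46 µM (NPC, 8-point) in primary screens, 11-point in follow-ups.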

[3] = qHTS of pediatric cancer cell lines to identify multiple opportunities for drug repurposing: Primary screen for RD cells (AID 1347104); also: nearly all actives have a fitted effect of over 55% in size; also: potency is read from the fitted curve at half-maximal effect
Method in brief: as §1

[4] = qHTS of pediatric cancer cell lines to identify multiple opportunities for drug repurposing: Primary screen for MG 63 (6-TG R) cells (AID 1347105); also: nearly all actives have a fitted effect of over 50% in size; also: potency is read from the fitted curve at half-maximal effect
Method in brief: as §1

[5] = qHTS of pediatric cancer cell lines to identify multiple opportunities for drug repurposing: Primary screen for control Hh wild type fibroblast cells (AID 1347106); also: nearly all actives have a fitted effect of over 55% in size; also: potency is read from the fitted curve at half-maximal effect
Method in brief: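 Cells (500-1,000/well) in growth media were settled 5 h at 37 degrees C, then given compounds for 48 h. Viability was read as CellTiter-Glo luminescence. Primary runs used MIPE at 11 points (0.78 nM-46 µM) and NPC at 8 points (0.59 nM-46 µM); follow-ups used 11 points.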

[6] = qHTS of pediatric cancer cell lines to identify multiple opportunities for drug repurposing: Primary screen for LAN-5 cells (AID 1347100); also: potency is read from the fitted curve at half-maximal effect
Method in brief: as §2

[7] = qHTS of pediatric cancer cell lines to identify multiple opportunities for drug repurposing: Primary screen for BT-12 cells (AID 1347101); also: nearly all actives have a fitted effect of over 25% in size; also: potency is read from the fitted curve at half-maximal effect
Method in brief: as §2

[8] = qHTS of pediatric cancer cell lines to identify multiple opportunities for drug repurposing: Primary screen for Rh18 cells (AID 1347102); also: nearly all actives have a fitted effect of over 65% in size; also: potency is read from the fitted curve at half-maximal effect
Method in brief: as §2

[9] = qHTS of pediatric cancer cell lines to identify multiple opportunities for drug repurposing: Primary screen for Rh41 cells (AID 1347108); also: nearly all actives have a fitted effect of over 70% in size; also: potency is read from the fitted curve at half-maximal effect
Method in brief: as §1

[10] = qHTS of pediatric cancer cell lines to identify multiple opportunities for drug repurposing: Confirmatory screen for A673 cells (AID 1347110);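 also: cells exposed to compound for 48 h before the viability read; nearly all actives have a fitted effect of over 65% in size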; also: potency is read from the fitted curve at half-maximal effect
Method in brief: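 Cells plated at 500-1,000/well were treated five hours later with multi-point dilutions up to 46 µM final. After two days, CellTiter-Glo was added and luminescence read.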

[11] = qHTS of pediatric cancer cell lines to identify multiple opportunities for drug repurposing: Confirmatory screen for NB-EBc1 cells (AID 1347115);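 also: cells exposed to compound for 48 h before the viability read; nearly all actives have a fitted effect of over 45% in size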
Method in brief: as §2

[12] = qHTS of pediatric cancer cell lines to identify multiple opportunities for drug repurposing: Confirmatory screen for SJ-GBM2 cells (AID 1347116); also: nearly all actives have a fitted effect of over 60% in size; also: potency is read from the fitted curve at half-maximal effect
Method in brief: (§3)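 Viability measured as metabolically active cells via CellTiter-Glo luminescence following 48 hours of compound exposure, 11-point dilutions in confirmatory testing. 500-1,000 cells/well plated 5 hours before dosing; controls were DMSO and 2.3 µM bortezomib.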

[13] = qHTS of pediatric cancer cell lines to identify multiple opportunities for drug repurposing: Primary screen for Rh30 cells (AID 1347107); also: nearly all actives have a fitted effect of over 75% in size; also: potency is read from the fitted curve at half-maximal effect
Method in brief: as §2

[14] = qHTS of pediatric cancer cell lines to identify multiple opportunities for drug repurposing: Confirmatory screen for SK-N-MC cells (AID 1347111);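 also: potency is read from the fitted curve at half-maximal effect; cells exposed to compound for 48 h before the readout; nearly all actives have a fitted effect of over 70% in size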
Method in brief: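 Seed 500-1,000 cells/well; rest 5 h at 37 degrees C. Pin-transfer compounds, 11-point titration. Incubate 48 h. Add CellTiter-Glo, 15 min RT, read luminescence.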

[15] = qHTS of pediatric cancer cell lines to identify multiple opportunities for drug repurposing: Confirmatory screen for BT-12 cells (AID 1347112); also: nearly all actives have a fitted effect of over 55% in size; also: potency is read from the fitted curve at half-maximal effect
Method in brief: as §2

[16] = qHTS of pediatric cancer cell lines to identify multiple opportunities for drug repurposing: Confirmatory screen for NB1643 cells (AID 1347109); also: nearly all actives have a fitted effect of over 45% in size
Method in brief: as §2

[17] = qHTS of pediatric cancer cell lines to identify multiple opportunities for drug repurposing: Confirmatory screen for LAN-5 cells (AID 1347113); also: nearly all actives have a fitted effect of over 65% in size
Method in brief: as §2

[18] = qHTS of pediatric cancer cell lines to identify multiple opportunities for drug repurposing: Confirmatory screen for TC32 cells (AID 1347118);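 also: cells exposed to compound for 48 h before the read; nearly all actives have a fitted effect of over 65% in size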; also: potency is read from the fitted curve at half-maximal effect
Method in brief: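 Luminescent ATP read-out (CellTiter-Glo) of metabolically active TC32 cells after 48 h exposure. Concentration-response curves came from 11-point (MIPE, 0.78 nM–46 µM) or 8-point (NPC, 0.59 nM–46 µM) primary titrations; follow-up used 11 points.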

[19] = qHTS of pediatric cancer cell lines to identify multiple opportunities for drug repurposing: Confirmatory screen for DAOY cells (AID 1347114); also: nearly all actives have a fitted effect of over 65% in size; also: potency is read from the fitted curve at half-maximal effect
Method in brief: as §3

[20] = qHTS of pediatric cancer cell lines to identify multiple opportunities for drug repurposing: Confirmatory screen for BT-37 cells (AID 1347117); also: nearly all actives have a fitted effect of over 55% in size
Method in brief: as §2

Compound: CCOC(=O)N1c2ccc(C(F)(F)F)cc2[C@@H](N(Cc2cc(C(F)(F)F)cc(C(F)(F)F)c2)C(=O)OC)C[C@H]1CC
- Potency [1]: inactive
- Potency [2]: 15.3 µM (active)
- Potency [3]: inactive
- Potency [4]: inactive
- Potency [5]: inactive

Compound: O=C(c1ccc(F)c(F)c1Nc1ccc(I)cc1F)N1CC(O)([C@H]2CCCCN2)C1
- Potency [6]: 0.935 µM (active)
- Potency [7]: 1.09 µM (active)
- Potency [8]: 16.6 µM (active)
- Potency [2]: 1.09 µM (active)
- Potency [3]: 0.526 µM (active)
- Potency [4]: 29.6 µM (active)
- Potency [5]: 16.6 µM (active)
- Potency [9]: 18.7 µM (active)
- Potency [10]: 26.1 µM (active)
- Potency [11]: inactive
- Potency [12]: inactive

Compound: O=C(Nc1ncc(SCCN2CCCC2)s1)[C@]1(c2ccc(S(=O)(=O)C3CC3)cc2)C[C@@H]1C1CCCCC1
- Potency [6]: 23.5 µM (active)
- Potency [7]: 27.3 µM (active)
- Potency [8]: 20.9 µM (active)
- Potency [2]: 24.3 µM (active)
- Potency [3]: 14.8 µM (active)
- Potency [4]: 29.6 µM (active)
- Potency [5]: inactive
- Potency [13]: 20.9 µM (active)
- Potency [9]: 18.7 µM (active)

Compound: CCCC1OC2C[C@@H]3[C@H]4CCC5=CC(=O)C=C[C@]5(C)[C@H]4C(O)C[C@]3(C)[C@]2(C(=O)CO)O1 (stereo partly specified)
- Potency [1]: 20.9 µM (active)
- Potency [2]: inactive
- Potency [3]: inactive
- Potency [4]: inactive
- Potency [5]: inactive
- Potency [10]: inactive
- Potency [14]: 26.1 µM (active)
- Potency [15]: inactive
- Potency [11]: inactive
- Potency [12]: 1.47 µM (active)

Compound: O=C(O)c1ccc(O)c2ncc(N3CCOCC3)cc12
- Potency [1]: 23.5 µM (active)
- Potency [8]: inactive
- Potency [2]: 24.3 µM (active)
- Potency [9]: 18.7 µM (active)

Compound: CC(C)(CO)[C@@H](O)C(=O)NCCC(=O)O
- Potency [6]: inactive
- Potency [7]: inactive
- Potency [8]: inactive
- Potency [2]: inactive
- Potency [3]: inactive
- Potency [4]: inactive
- Potency [5]: inactive
- Potency [13]: inactive
- Potency [9]: inactive

Compound: C[C@@H](O[C@H]1OCCN(Cc2n[nH]c(=O)[nH]2)[C@@H]1c1ccc(F)cc1)c1cc(C(F)(F)F)cc(C(F)(F)F)c1
- Potency [1]: 23.5 µM (active)
- Potency [2]: 30.6 µM (active)
- Potency [4]: 23.5 µM (active)
- Potency [5]: inactive

Compound: NC[C@H]1O[C@H](O[C@@H]2[C@@H](O)[C@@H](O[C@H]3O[C@H](CO)[C@@H](O)[C@H](N)[C@@H]3O)[C@H](N)C[C@@H]2N)[C@H](O)[C@@H](O)[C@H]1O
- Potency [6]: inactive
- Potency [7]: inactive
- Potency [8]: inactive
- Potency [2]: inactive
- Potency [3]: inactive
- Potency [4]: inactive
- Potency [5]: inactive
- Potency [13]: inactive
- Potency [9]: inactive

Compound: O=C1CN2Cc3c(ccc(Cl)c3Cl)N=C2N1
- Potency [1]: inactive
- Potency [2]: 21.7 µM (active)
- Potency [4]: inactive
- Potency [5]: inactive

Compound: Cc1ccccc1-n1c(Cn2nc(-c3cccc(O)c3)c3c(N)ncnc32)nc2cccc(C)c2c1=O
- Potency [1]: 0.833 µM (active)
- Potency [2]: 0.0385 µM (active)
- Potency [3]: 0.118 µM (active)
- Potency [13]: inactive
- Potency [9]: 3.72 µM (active)
- Potency [16]: inactive
- Potency [10]: 7.37 µM (active)
- Potency [15]: inactive
- Potency [17]: inactive
- Potency [18]: inactive

Compound: CCC[C@@H](NC(=O)[C@@H]1[C@H]2CCC[C@@H]2CN1C(=O)[C@@H](NC(=O)[C@@H](NC(=O)c1cnccn1)C1CCCCC1)C(C)(C)C)C(=O)C(=O)NC1CC1
- Potency [1]: inactive
- Potency [4]: inactive
- Potency [5]: inactive
- Potency [13]: inactive

Compound: COc1ccc2nc3cc(Cl)ccc3c(Nc3cc(CN4CCCC4)c(O)c(CN4CCCC4)c3)c2n1
- Potency [1]: inactive
- Potency [8]: inactive
- Potency [4]: inactive
- Potency [13]: inactive
- Potency [9]: inactive

Compound: Oc1ccc(C=Cc2cc(O)cc(O)c2)cc1
- Potency [1]: 20.9 µM (active)
- Potency [8]: inactive
- Potency [4]: inactive
- Potency [5]: inactive
- Potency [13]: inactive
- Potency [9]: inactive

Compound: CN(C)CCN(Cc1ccc(Cl)cc1)c1ccccn1
- Potency [1]: 14.8 µM (active)
- Potency [8]: inactive
- Potency [4]: inactive
- Potency [5]: inactive
- Potency [13]: inactive

Compound: Cc1cc(-c2ncc(CC(=O)Nc3ccc(-c4cnccn4)cn3)cc2C)ccn1
- Potency [1]: 16.6 µM (active)
- Potency [8]: inactive
- Potency [2]: 5.44 µM (active)
- Potency [4]: inactive
- Potency [9]: inactive

Compound: Cc1ccccc1C(=O)c1ccc(Nc2ccc(Br)cc2N)cc1Cl
- Potency [1]: 20.9 µM (active)
- Potency [5]: inactive

Compound: CCCCC(C)(C)[C@H](O)C=C[C@H]1[C@H](O)CC(=O)[C@H]1CC=CCCCC(=O)O
- Potency [1]: inactive
- Potency [8]: inactive
- Potency [2]: inactive
- Potency [4]: inactive
- Potency [5]: inactive

Compound: CN1CC(=O)NC1=NC(=O)Nc1cccc(Cl)c1
- Potency [1]: 4.69 µM (active)
- Potency [8]: inactive
- Potency [3]: inactive
- Potency [4]: inactive
- Potency [5]: inactive

Compound: O=C(Nc1cccc2c(=O)cc(-c3nn[nH]n3)oc12)c1ccc(OCCCCc2ccccc2)cc1
- Potency [1]: inactive
- Potency [2]: 24.3 µM (active)
- Potency [3]: 37.2 µM (active)
- Potency [4]: inactive
- Potency [5]: inactive
- Potency [13]: inactive
- Potency [9]: inactive

Compound: NCC1CCC(C(=O)O)CC1 (stereo unspecified)
- Potency [6]: inactive
- Potency [7]: inactive
- Potency [8]: inactive
- Potency [2]: inactive
- Potency [3]: inactive
- Potency [4]: inactive
- Potency [5]: inactive
- Potency [13]: inactive
- Potency [9]: inactive

Compound: CN1C(=O)C(Cc2c[nH]c3ccccc23)NC1=S (stereo unspecified)
- Potency [6]: inactive
- Potency [7]: inactive
- Potency [8]: inactive
- Potency [2]: inactive
- Potency [3]: inactive
- Potency [4]: inactive
- Potency [5]: inactive
- Potency [13]: inactive

Compound: C=C1[C@H](n2cnc3c(=O)[nH]c(N)nc32)C[C@H](O)[C@H]1CO
- Potency [1]: inactive
- Potency [8]: inactive
- Potency [2]: 8.63 µM (active)
- Potency [13]: inactive
- Potency [9]: inactive
- Potency [16]: inactive
- Potency [10]: inactive
- Potency [14]: 7.37 µM (active)
- Potency [15]: inactive
- Potency [17]: inactive
- Potency [19]: inactive
- Potency [11]: inactive
- Potency [20]: inactive
- Potency [18]: 8.27 µM (active)

Compound: CC[C@H](NC(=O)[C@H](C)NC)C(=O)N1C[C@@H](O)C[C@H]1Cc1c(-c2[nH]c3cc(F)ccc3c2C[C@H]2C[C@H](O)CN2C(=O)[C@H](CC)NC(=O)[C@H](C)NC)[nH]c2cc(F)ccc12
- Potency [6]: 0.372 µM (active)
- Potency [7]: 0.273 µM (active)
- Potency [8]: inactive
- Potency [2]: 0.432 µM (active)
- Potency [13]: inactive
- Potency [9]: inactive
- Potency [10]: 7.37 µM (active)
- Potency [15]: 18.5 µM (active)
- Potency [19]: 5.22 µM (active)
- Potency [11]: inactive
- Potency [18]: 2.93 µM (active)
